High-throughput results deposited in PubChem BioAssay by several laboratories.
BoNT-F LC inh: BoNT F light chain protease inhibition; Multiplex microsphere protease cleavage assay, flow cytometry; inhibition, % at 10 µM; actives 0.22% (n = 360,000); AID 588497; in the data active means inhibition above about 35%, passing the limit was not always enough; inconclusive means no clear call, values can overlap the other calls
Autofluor counter: flagged as autofluorescent in microsphere protease counterscreen | fluorescence intensity (concentration not given with the values) | actives 3.1% (n = 360,000) | compound autofluorescence counterscreen, microsphere flow cytometry; active compounds read high; in the data active means fluorescence intensity above about 16000; inconclusive means no clear call, values can overlap the other calls
BoNT-A LC inh2: blocks Botulinum neurotoxin A light chain protease. multiplex microsphere protease substrate cleavage, flow cytometry. inhibition, % at 10 µM. actives 0.17% (n = 360,000). AID 588499
Vc quorum ag: inducers of Vibrio cholerae quorum light production without autoinducers; V. cholerae BH1578 lux reporter, luminescence, 6 h; activation, % at 18.7 µM; actives 0.16% (n = 350,000); AID 588436; in the data active means activation mostly above about 9.7%, no sharp cut-off; inconclusive means no clear call, values can overlap the other calls; inactive means mostly below about 3.7%
Anthrax LF inh2: blocks Bacillus anthracis lethal factor protease. inhibition, % at 10 µM. P15917. actives 0.12% (n = 360,000). multiplex microsphere protease cleavage assay, LF. AID 588501
Large screens that a line does not name were inactive. Only some compounds are listed: those with a hit (about 3.5% of all), similar ones and a draw of the others. Unless noted, no stated cut-off is given here; in the data, active means inhibition above about 30%; inconclusive means no clear call, values can overlap the other calls; inactive means below that.

Cc1cc(C)c(C)c(OCc2nc(-c3cccnc3)no2)c1	Autofluor counter 21478
c1ccc2sc(NC3=NCN(Cc4ccc5c(c4)OCO5)CN3)nc2c1	none
O=C1N=C(N2C=CC(=C3C=CNC=C3)C=C2)/C(=C/N=NC(=O)c2ccccc2)S1	none
Cc1ccc(S(=O)(=O)c2nc(/C=C/c3ccccc3)oc2N2CCC(C(N)=O)CC2)cc1	none
O=C1CCCCC1(O)Cc1ccc2c(c1)OCO2 (configuration not stated)	none
C[C@H]1CCC[C@@H](O)CCC/C=C/c2cc(O)cc(O)c2C(=O)O1	Autofluor counter 20416
COc1cc(NC(=O)Cc2nn(C)c(=O)c3ccccc23)cc(OC)c1OC	Autofluor counter 17080, BoNT-A LC inh2 inconclusive
CC(C)NS(=O)(=O)c1ccc(NC(=O)CCc2ccccc2)cc1	Autofluor counter 21469
CCCc1nc2cc(C)c(Br)c(C)n2c1Cc1ccsc1	none (no result: Vc quorum ag)
COc1cccc(OC)c1C(=O)OCC(=O)NCC1CCCCC1	none
COC(=O)CC1COc2ccccc2N1C(=O)c1ccc(Br)cc1 (configuration not stated)	none
CC(C)CC(C(=O)NCC1CCCO1)N(C(=O)Cn1nnc(-c2ccc(F)cc2)n1)c1ccccc1F (configuration not stated)	Autofluor counter 21995
CC(C)(C)NC(=O)CSc1nnc(Cc2ccc3c(c2)OCO3)n1C1CCCCC1	Autofluor counter 20511
CCN=C1S/C(=C\c2cc(OCC)c(O)cc2Br)C(=O)N1CC	BoNT-F LC inh 72, Anthrax LF inh2 30
CCCC(C(=O)Nc1ccc2c(C)cc(=O)oc2c1)c1ccccc1 (configuration not stated)	none
NCC1C2CCC(O2)C1CO (configuration not stated)	none
COc1ccc(NC(=O)CC2C(=O)N(c3cccc(OC)c3)C(=O)N2CCC(C)C)cc1 (configuration not stated)	Autofluor counter 19759
Cc1cc(C)nc(NS(=O)(=O)c2ccc(NC(=O)CCN3C(=O)c4ccccc4C3=O)cc2)n1	Autofluor counter 16582
CC(/C=N/NC(=O)c1cc(-c2ccncc2)nc2ccccc12)=C\c1ccco1	Autofluor counter 16302
Cc1onc(-c2ccccc2Cl)c1C(=O)N[C@@H](C)c1ccccc1	none (no result: BoNT-F LC inh, Autofluor counter, BoNT-A LC inh2, Anthrax LF inh2)
CN(C)c1ccc(NC(=O)COC(=O)CCC(=O)c2ccc(F)cc2)cc1	Autofluor counter 21300
NC(=S)N/N=C1/CCSc2ccc3ccccc3c21	none
COC(CNC(=O)C1CC(=O)N(CCc2ccccc2)C1)OC (configuration not stated)	Autofluor counter 20271
O=C(Nc1ccccc1Oc1ccccc1)c1cccc([N+](=O)[O-])c1	Autofluor counter 20430, BoNT-A LC inh2 inconclusive
COc1cccc(CC(=O)N(C)C2CCCN(Cc3ccccc3F)C2)c1 (configuration not stated)	none
Cc1c(C(C)(C)C)c(C=S)n2ccccc12	Autofluor counter 21631, BoNT-A LC inh2 inconclusive
CC1CCN(S(=O)(=O)c2ccc(S(=O)(=O)NCC3COCCO3)cc2)CC1 (configuration not stated)	Autofluor counter 23033
CC(C)(C)c1ccc(-c2nc(C=O)c3ccccn23)cc1	Autofluor counter 18863, BoNT-A LC inh2 inconclusive
CN(c1ccccc1)c1ccc(/C=C/[N+](=O)[O-])cc1	BoNT-A LC inh2 69.8
Cn1c(SCC(=O)Nc2nccs2)nnc1-c1ccc(S(=O)(=O)N2CCCC2)cc1	Autofluor counter 19176
CCOC(=O)Cc1csc(NC(=O)CN2CCCCC2)n1	none
O=c1c(O)c(-c2cccs2)oc2ccccc12	BoNT-A LC inh2 31
CCc1ccc(N2C(=O)c3sc4nnc(C)c(=O)n4c3C2=O)cc1	Autofluor counter 20580
O=C(NCCc1ccc(Cl)cc1)c1ccc(Br)s1	none
CC1CCCN(S(=O)(=O)c2ccc(NC(=O)c3cccc(-n4cnnn4)c3)cc2)C1 (configuration not stated)	Autofluor counter 20061
O=C(c1ccc(Cl)cc1)N1CCN(S(=O)(=O)/C=C/c2ccccc2)CC1	none
O=c1cc(CO)occ1OCc1cccc(F)c1	Autofluor counter 19821, BoNT-A LC inh2 inconclusive
O=C(c1ccc(-n2cccc2)cc1)N1CCN(Cc2ccccc2)CC1	none (no result: Vc quorum ag)
Cc1cc(C)c(NN=c2c(=O)c3ccccc3c2=O)c(C)c1	Autofluor counter 16485
CCCc1cc(=O)[nH]c(SCc2ccccc2Cl)n1	Autofluor counter 20635
Cc1sc(-n2c(C)cc(/C=N/n3cnnc3)c2C)c(C#N)c1C	Autofluor counter 22786
CCCCNC(=S)Nc1cccc2cnccc12	none
COc1ccc(-c2noc(CCC(=O)O)n2)cc1	none
CN(C)C(CNC(=O)C1CCN(S(=O)(=O)c2ccccc2C(F)(F)F)CC1)Cc1ccccc1 (configuration not stated)	none
CCc1ccc(C(=O)CSc2n[nH]c(C)n2)cc1	Autofluor counter 21979
S=C(NN=C(c1ccccc1)c1ccccn1)N(Cc1ccccn1)Cc1ccccn1	BoNT-F LC inh 42, BoNT-A LC inh2 51, Anthrax LF inh2 43
O=C(NCc1cccs1)C1CCN(c2nc3ccccc3o2)CC1	none
CCC(C)(C)C1CCC2(CC1)NC(=O)N(CC(=O)N1CCN(C(=O)c3ccco3)CC1)C2=O (configuration not stated)	none (no result: BoNT-F LC inh, Autofluor counter, BoNT-A LC inh2, Anthrax LF inh2)
Cc1cc(C)c2cc(CN(Cc3ccco3)C(=S)NCC3CCCO3)c(=O)[nH]c2c1 (configuration not stated)	none
CC12CN3CC(C)(CN(C1)C3c1ccc(Br)cc1)C2 (configuration not stated)	Autofluor counter 22475
O=C(CNC(=O)c1ccccc1C(=O)O)c1ccccc1	Autofluor counter 22929
CCCCN1CC(=O)N2[C@H](c3ccc(OC)cc3)[C@@H]3C(=O)N(CC)C(=O)[C@@H]3[C@]2(C)C1=O	none
COc1cccc(C(=O)Nc2ncc3c(n2)CC(c2ccc(OC)cc2OC)CC3=O)c1 (configuration not stated)	Autofluor counter 24133, BoNT-A LC inh2 inconclusive
CC(N=Cc1cc([N+](=O)[O-])ccc1O)c1ccccc1 (configuration not stated)	none
CN(C)c1ccc(C(CNC(=O)c2ccc(-c3ccccc3)cc2)N2CCOCC2)cc1 (configuration not stated)	none
CCCCc1cc(=O)oc2cc(O)ccc12	none
O=S(=O)(NC(=NCc1ccccc1)c1ccc(F)cc1)c1ccc(Cl)cc1	none
O=C(CC1CCCC1)N1CCN(S(=O)(=O)c2cccc(F)c2)CC1	none
COc1ccc(-n2cnc3cc(NCc4cccs4)ccc32)cc1	none
CC(C)=CC(=O)NCc1c(Cl)cccc1-n1cccc1	Autofluor counter 24294
Cn1c(C2=C(O)CN(Cc3ccccc3)C2=N)nc2ccccc21	none
O=C(CN(Cc1cccs1)C(=O)CNS(=O)(=O)c1ccc(Cl)cc1)NCc1ccco1	Autofluor counter 21887, BoNT-A LC inh2 inconclusive
Cc1ccc(NC(=O)CCc2c(C)nc3ncnn3c2C)nc1	none
Clc1cccc(Oc2ncc(CN3CCOCC3)s2)c1	Autofluor counter 21630
